3 compounds from PubChem BioAssay (EPA / NIEHS) can be followed below.

Structures are written as SMILES. The source made the active and inactive calls. Rule for the calls: active = hit-call score of the fitted dose curve at least 0.9, where 1 is the maximum; inactive = score below 0.9.

Holding throughout (settings): mRNA level, 48 h; actives raise or lower the signal
Read-out in experiment [1]: adenosine kinase (ADK) gene, ADK (gene 132)
As to the kind of experiment: LTEA_HepaRG_ADK: Life Technologies and Expression Analysis (LTEA) Assay for adenosine kinase (ADK) gene using HepaRG (AID 2283471). An outline of the steps:
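Read-out is ADK transcript level measured by qRT-PCR and normalised to three housekeeping genes. Cells are human HepaRG, dosed for 48 h at up to 100 uM in 0.5% DMSO. Gain or loss of signal is fitted against DMSO controls.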

Read-out in experiment [2]: Alpha-fetoprotein (AFP) gene, AFP (gene 174)
As to the kind of experiment: LTEA_HepaRG_AFP: Life Technologies and Expression Analysis (LTEA) Assay for Alpha-fetoprotein (AFP) gene using HepaRG (AID 2283472). An outline of the steps:
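AFP transcript measured by TaqMan qRT-PCR with three housekeeping genes for normalization, after 48 h chemical treatment of HepaRG cells (top 100 uM, half-log steps, 0.5% DMSO). Gain or loss fitted against vehicle.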

Read-out in the next experiment: BCL2L11 (gene 10018)
Description: LTEA_HepaRG_BCL2L11: Life Technologies and Expression Analysis (LTEA) Assay for Bcl-2 (BCL2L11) gene using HepaRG (AID 2283473). An outline of the steps:
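Differentiated human HepaRG cells were exposed 48 h in serum-free induction medium to eight half-log concentrations up to 100 uM in 0.5% DMSO, in duplicate. BCL2L11 mRNA was quantified by TaqMan qRT-PCR, normalized to ACTB, GAPDH and POLR2A; induction or repression fitted versus DMSO.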

Read-out in experiment [3]: Apolipoprotein A-V (APOA5) gene, APOA5 (gene 116519)
As to the kind of experiment: LTEA_HepaRG_APOA5: Life Technologies and Expression Analysis (LTEA) Assay for Apolipoprotein A-V (APOA5) gene using HepaRG (AID 2283474). An outline of the steps: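 Differentiated HepaRG cells in serum-free induction medium, exposed 48 h in duplicate to eight half-log concentrations topping at 100 uM (0.5% DMSO). APOA5 mRNA by Fluidigm TaqMan qRT-PCR, normalized to ACTB, GAPDH and POLR2A; bidirectional fit versus DMSO.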

Read-out in experiment [4]: Apoptosis regulator Bcl-2 (Homo sapiens) (UniProt P10415)
As to the kind of experiment: LTEA_HepaRG_BCL2: Life Technologies and Expression Analysis (LTEA) Assay for Bcl-2 gene using HepaRG (AID 2283475). An outline of the steps: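 qRT-PCR of BCL2 transcript, normalized to three housekeeping genes (ACTB, GAPDH, POLR2A), after 48 h chemical exposure of HepaRG cells; concentrations top 100 uM with half-log dilutions, 0.5% DMSO vehicle, duplicates; changes up or down fitted relative to vehicle.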

Read-out in experiment [5]: Bcl-2 (BID) gene, BID (gene 637)
Description: LTEA_HepaRG_BID: Life Technologies and Expression Analysis (LTEA) Assay for Bcl-2 (BID) gene using HepaRG (AID 2283476). An outline of the steps: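 Duplicate 48 h treatments of HepaRG cells in serum-free induction medium spanned 100 uM downward in half-log steps, 0.5% DMSO. Transcript change quantified by qRT-PCR against three housekeeping genes, fitted up or down versus DMSO.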

Read-out in another experiment: Caspase-3 (Homo sapiens) (UniProt P42574)
As to the kind of experiment: LTEA_HepaRG_CASP3: Life Technologies and Expression Analysis (LTEA) Assay for cysteine-aspartic acid protease (CASP3) using HepaRG (AID 2283477). In outline:
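Differentiated HepaRG cells, plated 48 h, were treated in duplicate in serum-free induction medium for 48 h with eight half-log concentrations up to 100 uM in 0.5% DMSO. CASP3 mRNA measured by qRT-PCR, normalized to ACTB, GAPDH, POLR2A.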

Read-out in experiment [6]: Cytochrome P450 (CYP24A1), CYP24A1 (gene 1591)
Description: LTEA_HepaRG_CYP24A1: Life Technologies and Expression Analysis (LTEA) Assay for Cytochrome P450 (CYP24A1) using HepaRG (AID 2283478). An outline of the steps:
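HepaRG cells plated 48 h, then exposed in duplicate in serum-free induction medium for 48 h to 8-point half-log series from 100 uM in 0.5% DMSO. CYP24A1 mRNA by Fluidigm qRT-PCR, normalized to ACTB, GAPDH, POLR2A; bidirectional fit versus DMSO.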

Read-out in experiment [7]: Cytochrome P450 (CYP1A2), CYP1A2 (gene 1544)
As to the kind of experiment: LTEA_HepaRG_CYP1A2: Life Technologies and Expression Analysis (LTEA) Assay for Cytochrome P450 (CYP1A2) using HepaRG (AID 2283479). In outline:
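Differentiated human HepaRG cells in serum-free induction medium exposed 48 hours in duplicate to 8 half-log concentrations from 100 uM, 0.5% DMSO. CYP1A2 mRNA quantified by qRT-PCR, normalized to ACTB, GAPDH and POLR2A; bidirectional fitting versus DMSO.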

Read-out in experiment [8]: cysteine-aspartic acid protease (CASP8), CASP8 (gene 841)
As to the kind of experiment: LTEA_HepaRG_CASP8: Life Technologies and Expression Analysis (LTEA) Assay for cysteine-aspartic acid protease (CASP8) using HepaRG (AID 2283480). In outline: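 qRT-PCR readout of CASP8 mRNA, normalized to three housekeeping genes, after 48 h chemical exposure of HepaRG cells; 8-point half-log series, top 100 uM, 0.5% DMSO vehicle. Bidirectional curve fitting against DMSO baseline.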

Read-out in experiment [9]: Cytochrome P450 (CYP2B6), CYP2B6 (gene 1555)
As to the kind of experiment: LTEA_HepaRG_CYP2B6: Life Technologies and Expression Analysis (LTEA) Assay for Cytochrome P450 (CYP2B6) using HepaRG (AID 2283481). In outline: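 Differentiated human HepaRG cells in serum-free induction medium, dosed in duplicate for 48 h over 8 half-log concentrations topping at 100 uM (0.5% DMSO). CYP2B6 mRNA measured by TaqMan qRT-PCR, normalized to ACTB, GAPDH, POLR2A; bidirectional fit versus DMSO.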

Read-out in experiment [10]: Cytochrome P450 2C19 (Homo sapiens) (UniProt P33261)
Description: LTEA_HepaRG_CYP2C19: Life Technologies and Expression Analysis (LTEA) Assay for CYP2C19 using HepaRG (AID 2283482). An outline of the steps:
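Differentiated HepaRG cells in serum-free induction medium exposed 48 h in duplicate, 8 concentrations from 100 uM by half-log steps in 0.5% DMSO. CYP2C19 mRNA measured by TaqMan qRT-PCR, normalized to ACTB, GAPDH, POLR2A. Bidirectional fit versus DMSO.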

Read-out in the next experiment: CYP2C8 (gene 1558)
As to the kind of experiment: LTEA_HepaRG_CYP2C8: Life Technologies and Expression Analysis (LTEA) Assay for CYP2C8 using HepaRG (AID 2283483). In outline:
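HepaRG (human liver line), 48 h chemical exposure, 8-pt half-log series from 100 uM, 0.5% DMSO vehicle. Readout: CYP2C8 transcript by qRT-PCR, housekeeping-normalized. Bidirectional fit vs DMSO baseline.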

Read-out in another experiment: CYP2C9 (gene 1559)
Description: LTEA_HepaRG_CYP2C9: Life Technologies and Expression Analysis (LTEA) Assay for CYP2C9 using HepaRG (AID 2283484). An outline of the steps:
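HepaRG, 48 h dosing, 8-pt half-log series, top 100 uM, 0.5% DMSO vehicle. Read-out: CYP2C9 transcript by TaqMan qRT-PCR, housekeeping-normalized (ACTB/GAPDH/POLR2A). Gain or loss fitted vs DMSO baseline.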

Read-out in another experiment: CYP2E1 (gene 1571)
As to the kind of experiment: LTEA_HepaRG_CYP2E1: Life Technologies and Expression Analysis (LTEA) Assay for CYP2E1 using HepaRG (AID 2283485). In outline: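 CYP2E1 transcript measured by Fluidigm qRT-PCR against three housekeeping genes in human HepaRG cells treated 48 h (top 100 uM, half-log steps, 0.5% DMSO vehicle). Gain or loss fitted relative to DMSO baseline.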

Read-out in a further experiment: CYP4A11 (gene 1579)
Description: LTEA_HepaRG_CYP4A11: Life Technologies and Expression Analysis (LTEA) Assay for CYP4A11 using HepaRG (AID 2283486). An outline of the steps: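 Differentiated HepaRG cells, 48 h after plating, exposed in duplicate for 48 h to 8 half-log concentrations up to 100 uM in 0.5% DMSO in serum-free induction medium. CYP4A11 mRNA measured by TaqMan qRT-PCR, normalized to ACTB, GAPDH and POLR2A.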

Read-out in experiment [11]: DNA damage-inducible transcript 3 (DDIT3), DDIT3 (gene 1649)
As to the kind of experiment: LTEA_HepaRG_DDIT3: Life Technologies and Expression Analysis (LTEA) Assay for DNA damage-inducible transcript 3 (DDIT3) using HepaRG (AID 2283488). In outline:
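DDIT3 transcript was quantified by qRT-PCR with ACTB/GAPDH/POLR2A normalization after 48 h chemical treatment of differentiated HepaRG cells in 0.5% DMSO. Dosing was eight-point, half-log, top 100 uM, duplicate wells. Curves fitted bidirectionally versus DMSO.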

Read-out in experiment [12]: Pro-epidermal growth factor (Homo sapiens) (UniProt P01133)
Description: LTEA_HepaRG_EGF: Life Technologies and Expression Analysis (LTEA) Assay for Epidermal growth factor (EGF) using HepaRG (AID 2283489). An outline of the steps:
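HepaRG cells (~100,000/well, 48 h pre-culture) exposed in duplicate for 48 h in serum-free induction medium to 8 half-log concentrations up to 100 uM in 0.5% DMSO. EGF mRNA by qRT-PCR, normalized to ACTB/GAPDH/POLR2A; bidirectional fit versus DMSO.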

Read-out in experiment [13]: Early growth response protein 1 (EGR1) transcription factor, EGR1 (gene 1958)
Description: LTEA_HepaRG_EGR1: Life Technologies and Expression Analysis (LTEA) Assay for Early growth response protein 1 (EGR1) transcription factor using HepaRG (AID 2283490). In outline: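 HepaRG, 48 h exposure, 8-pt half-log series from 100 uM, 0.5% DMSO vehicle; EGR1 transcript by TaqMan qRT-PCR (Fluidigm array), housekeeping-normalized; bidirectional fit relative to DMSO baseline.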

Read-out in experiment [14]: Cytochrome P450 3A4 (Homo sapiens) (UniProt P08684)
As to the kind of experiment: LTEA_HepaRG_CYP3A4: Life Technologies and Expression Analysis (LTEA) Assay for CYP3A4 using HepaRG (AID 2283487). In outline: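 HepaRG, 48 h exposure, 8-pt CRC from 100 uM (half-log), 0.5% DMSO, duplicates; serum-free induction medium. Readout: CYP3A4 mRNA, qRT-PCR, ACTB/GAPDH/POLR2A normalization. Bidirectional fit vs DMSO.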

Sequence of Cytochrome P450 2C19 (Homo sapiens) (P33261 whole entry, looked up): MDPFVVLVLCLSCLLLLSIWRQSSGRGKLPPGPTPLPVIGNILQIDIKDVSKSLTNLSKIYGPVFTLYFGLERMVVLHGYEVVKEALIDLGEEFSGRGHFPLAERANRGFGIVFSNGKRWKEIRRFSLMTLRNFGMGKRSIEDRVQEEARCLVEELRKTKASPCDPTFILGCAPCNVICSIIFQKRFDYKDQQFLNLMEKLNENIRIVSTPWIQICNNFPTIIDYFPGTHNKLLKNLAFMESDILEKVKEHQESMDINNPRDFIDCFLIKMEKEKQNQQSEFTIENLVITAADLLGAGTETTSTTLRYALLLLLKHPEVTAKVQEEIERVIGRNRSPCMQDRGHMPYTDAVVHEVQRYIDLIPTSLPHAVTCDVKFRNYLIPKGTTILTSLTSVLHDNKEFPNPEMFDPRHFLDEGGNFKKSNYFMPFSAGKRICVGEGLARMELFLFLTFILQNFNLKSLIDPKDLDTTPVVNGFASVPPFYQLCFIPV
Sequence of Apoptosis regulator Bcl-2 (Homo sapiens) (P10415 whole entry, looked up): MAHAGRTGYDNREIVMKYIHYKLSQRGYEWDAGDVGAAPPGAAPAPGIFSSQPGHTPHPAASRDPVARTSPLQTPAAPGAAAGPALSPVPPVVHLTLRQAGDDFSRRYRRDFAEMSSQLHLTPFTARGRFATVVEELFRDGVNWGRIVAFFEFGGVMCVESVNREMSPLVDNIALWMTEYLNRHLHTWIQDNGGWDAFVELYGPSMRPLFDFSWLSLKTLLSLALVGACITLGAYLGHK
Sequence of Caspase-3 (Homo sapiens) (P42574 whole entry, looked up): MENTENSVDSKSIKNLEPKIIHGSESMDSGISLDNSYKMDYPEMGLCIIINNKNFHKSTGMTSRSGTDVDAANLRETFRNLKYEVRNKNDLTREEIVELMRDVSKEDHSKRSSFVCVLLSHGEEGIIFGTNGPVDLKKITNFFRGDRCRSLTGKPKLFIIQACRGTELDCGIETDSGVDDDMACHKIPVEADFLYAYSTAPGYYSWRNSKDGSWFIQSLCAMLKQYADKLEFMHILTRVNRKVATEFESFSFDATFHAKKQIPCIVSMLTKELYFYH
Sequence of Cytochrome P450 3A4 (Homo sapiens) (P08684 whole entry, looked up): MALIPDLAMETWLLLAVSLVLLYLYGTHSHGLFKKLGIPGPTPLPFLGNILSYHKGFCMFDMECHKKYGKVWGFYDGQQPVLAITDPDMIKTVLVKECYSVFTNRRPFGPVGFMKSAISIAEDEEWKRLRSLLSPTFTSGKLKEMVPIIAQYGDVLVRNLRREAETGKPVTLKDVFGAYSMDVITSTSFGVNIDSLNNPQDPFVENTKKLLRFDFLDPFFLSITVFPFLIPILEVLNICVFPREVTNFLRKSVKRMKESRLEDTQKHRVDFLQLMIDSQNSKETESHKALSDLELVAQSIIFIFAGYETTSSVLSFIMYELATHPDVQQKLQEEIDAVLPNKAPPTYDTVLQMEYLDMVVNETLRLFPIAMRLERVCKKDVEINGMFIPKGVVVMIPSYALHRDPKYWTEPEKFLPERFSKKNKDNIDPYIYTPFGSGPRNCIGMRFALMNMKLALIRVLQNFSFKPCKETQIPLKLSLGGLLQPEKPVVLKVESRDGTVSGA

For the compound `CC#C[C@]1(O)CC[C@H]2[C@@H]3CCC4=CC(=O)CCC4=C3[C@@H](c3ccc(N(C)C)cc3)C[C@@]21C`, the half-maximal activity concentration (AC50) – broadly, the midpoint of the concentration-response curve, whichever way the signal moves – in [1] was 80.6 µM (active); in [2] it was 23.7 µM (active); with BCL2L11 (gene 10018) it was 27.3 µM (active); in experiment [3], 29.7 µM (active); in experiment [4], 19 µM (active); in experiment [5] it was 6.74 µM (active). Further, the AC50 was 27.4 µM (active) with Caspase-3 (Homo sapiens); 26.4 µM (active) in experiment [7]; 27.6 µM (active) in experiment [8]; 34 µM (active) in experiment [9]; 33 µM (active) in experiment [10]; 28 µM (active) with CYP2C8 (gene 1558). Besides, the AC50 is 50 µM (active) with CYP2C9 (gene 1559); 19.6 µM (active) with CYP2E1 (gene 1571); 23.9 µM (active) in the experiment with CYP4A11 (gene 1579); 29.2 µM (active) in experiment [11]; 4.48 µM (active) in experiment [12]; 8.69 µM (active) in experiment [13]. Besides, in experiment [6], the result was inactive.
Consider `CCCCCCCCOC(=O)CCCCCCCCC(=O)OCCCCCCCC`, for which the outcome (in [1]; in experiment [2]; with BCL2L11 (gene 10018); in experiment [3]; in experiment [4]; in [5]) was inactive. The result (in the experiment with Caspase-3 (Homo sapiens); in experiment [6]; in [8]; in [9]; in [10]; in the experiment with CYP2C8 (gene 1558)) was inactive. In addition, the compound was called inactive (with CYP2C9 (gene 1559); with CYP2E1 (gene 1571); in the experiment with CYP4A11 (gene 1579); in experiment [14]; in experiment [11]; in experiment [12]). Also, the call in experiment [13] was inactive. The half-maximal activity concentration (AC50) in experiment [7] is 29.9 µM (active).
Turning to `OCCC(F)(F)C(F)(F)C(F)(F)C(F)(F)C(F)(F)C(F)(F)C(F)(F)C(F)(F)F`, the result (in [1]; in experiment [2]; with BCL2L11 (gene 10018); in [3]; in [4]; in experiment [5]) was inactive. The compound was called inactive (with Caspase-3 (Homo sapiens); in experiment [6]; in experiment [7]; in experiment [8]; in experiment [9]; in [10]). The call (with CYP2C8 (gene 1558); with CYP2C9 (gene 1559); in the experiment with CYP2E1 (gene 1571); with CYP4A11 (gene 1579); in experiment [14]; in experiment [11]) was inactive. Further, the call in [12] and in experiment [13] was inactive.
